According to PubChem BioAssay AID1159580 (chemical genetic matrix, 2015):
In all, about 5,500 compounds went through this assay and about 2,000 (36%) were called active. Another 18% or so got no clear call; they are omitted. Cut-off read from the data, not from the text of the source: active = normalized growth mostly below about 0.91 (no sharp cut-off); inconclusive = no clear call, values can overlap the other calls; inactive = mostly above about 0.92. Some of the results follow.

Experiment: chemical genetic growth profiling, strain panel (AID 1159580);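 note: tested at 20 µM; growth read once vehicle control cultures reached saturation at 30 °C; 1 = growth at the plate median or of vehicle wells; lower values mean less growth of the strain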
Conditions: S. cerevisiae deletion strains, growth OD
[1] = locus YAR019C, strain CDC15, active compounds read low
[2] = locus YBL105C, strain PKC1, active compounds read low
[3] = locus YBR135W, strain CKS1, active compounds read low
[4] = locus YBR136W, strain MEC1, active compounds read low
[5] = locus YBR160W, strain CDC28, active compounds read low
[6] = locus YDL017W, strain CDC7, active compounds read low
[7] = locus YDL028C, strain MPS1, active compounds read low
[8] = locus YDL101C, strain DUN1, active compounds read low
[9] = locus YDL108W, strain KIN28, active compounds read low
[10] = locus YDL132W, strain cdc53, active compounds read low
[11] = locus YDL214C, strain PRR2, active compounds read low
[12] = locus YDR052C, strain DBF4, active compounds read low
[13] = locus YDR054C, strain cdc34, active compounds read low
[14] = locus YDR226W, strain ADK1, active compounds read low
[15] = locus YDR477W, strain SNF1, active compounds read low
[16] = locus YER123W, strain YCK3, active compounds read low
[17] = locus YER133W, strain GLC7, active compounds read low
[18] = locus YFL009W, strain cdc4, active compounds read low
[19] = locus YFL029C, strain CAK1, active compounds read low
[20] = locus YFR003C, strain YPI1, active compounds read low
[21] = locus YFR019W, strain FAB1, active compounds read low
[22] = locus YFR028C, strain CDC14, active compounds read low
[23] = locus YGR040W, strain KSS1, active compounds read low
[24] = locus YGR052W, strain FMP48, active compounds read low
[25] = locus YGR092W, strain DBF2, active compounds read low
[26] = locus YHR030C, strain SLT2, active compounds read low
[27] = locus YHR079C, strain IRE1, active compounds read low
[28] = locus YHR082C, strain KSP1, active compounds read low
[29] = locus YHR205W, strain SCH9, active compounds read low
[30] = locus YIL147C, strain SLN1, active compounds read low
[31] = locus YJL095W, strain BCK1, active compounds read low
[32] = locus YJL128C, strain PBS2, active compounds read low
[33] = locus YJL157C, strain FAR1, active compounds read low
[34] = locus YJR016C, strain ILV3, active compounds read low
[35] = locus YJR066W, strain TOR1 (second series), active compounds read low
[36] = locus YJR066W, strain TOR1, active compounds read low
[37] = locus YKL048C, strain ELM1, active compounds read low
[38] = locus YKL067W, strain YNK1, active compounds read low
[39] = locus YKL101W, strain HSL1, active compounds read low
[40] = locus YKL193C, strain SDS22, active compounds read low
[41] = locus YKL203C, strain TOR2, active compounds read low
[42] = locus YLR113W, strain HOG1, active compounds read low
[43] = locus YLR133W, strain CKI1, active compounds read low
[44] = locus YLR403W, strain SFP1, active compounds read low
[45] = locus YML070W, strain DAK1, active compounds read low
[46] = locus YMR001C, strain CDC5, active compounds read low
[47] = locus YMR205C, strain PFK2 (second series), active compounds read low
[48] = locus YMR277W, strain FCP1, active compounds read low
[49] = locus YNL006W, strain LST8, active compounds read low
[50] = locus YNL020C, strain ARK1, active compounds read low
[51] = locus YNL161W, strain CBK1, active compounds read low
[52] = locus YNL183C, strain NPR1, active compounds read low
[53] = locus YNL207W, strain RIO2, active compounds read low
[54] = locus YNL222W, strain SSU72, active compounds read low
[55] = locus YNL307C, strain MCK1 (second series), active compounds read low
[56] = locus YOL078W, strain AVO1, active compounds read low
[57] = locus YOL136C, strain PFK27, active compounds read low
[58] = locus YOR061W, strain CKA2, active compounds read low
[59] = locus YOR119C, strain RIO1, active compounds read low
[60] = locus YOR231W, strain MKK1, active compounds read low
[61] = locus YOR329C, strain SCD5, active compounds read low
[62] = locus YPL031C, strain PHO85, active compounds read low
[63] = locus YPL153C, strain RAD53, active compounds read low
[64] = locus YPL204W, strain HRR25, active compounds read low
[65] = locus YPL209C, strain IPL1, active compounds read low
[66] = locus YPL256C, strain CLN2, active compounds read low
[67] = locus YPR025C, strain CCL1, active compounds read low
[68] = locus YPR106W, strain ISR1, active compounds read low
[69] = locus YPR111W, strain DBF20, active compounds read low
[70] = strain NNK1, active compounds read low
[71] = strain TSCII, active compounds read low
[72] = locus YAL013W, strain DEP1, active compounds read low
[73] = locus YBR229C, strain ROT2, active compounds read low
[74] = locus YCL061C, strain MRC1, active compounds read low
[75] = locus YDL134C, strain PPH21, active compounds read low
[76] = locus YDR150W, strain NUM1, active compounds read low
[77] = locus YEL061C, strain CIN8, active compounds read low
[78] = locus YGR078C, strain PAC10, active compounds read low
[79] = locus YHR087W, strain rtc3, active compounds read low
[80] = locus YJR043C, strain POL32, active compounds read low
[81] = locus YJR075W, strain HOC1, active compounds read low
[82] = locus YKL190W, strain CNB1, active compounds read low
[83] = locus YLR039C, strain RIC1, active compounds read low
[84] = locus YLR058C, strain SHM2 (second series), active compounds read low
[85] = locus YLR085C, strain ARP6, active compounds read low
[86] = locus YLR262C, strain YPT6, active compounds read low
[87] = locus YML094W, strain GIM5, active compounds read low
[88] = locus YMR219W, strain ESC1, active compounds read low
[89] = locus YMR263W, strain SAP30, active compounds read low
[90] = locus YNL128W, strain TEP1, active compounds read low
[91] = locus YNL153C, strain GIM3, active compounds read low
[92] = locus YNL298W, strain CLA4 (second series), active compounds read low
[93] = locus YNL322C, strain KRE1, active compounds read low
[94] = locus YNR030W, strain Alg12, active compounds read low
[95] = locus YPL055C, strain LGE1, active compounds read low
[96] = locus YPL241C, strain CIN2, active compounds read low
[97] = locus YPR135W, strain CTF4, active compounds read low

Measured: normalized growth

Cc1csc2c(N3CCN(C(=S)Nc4ccc(C(F)(F)F)cc4)CC3)ncnc12
inactive: [1] 0.985 | [2] 0.989 | [3] 0.981 | [4] 0.982 | [5] 0.979 | [6] 0.992 | [7] 0.981 | [8] 0.988 | [9] 0.99 | [10] 0.998 | [11] 0.956 | [12] 0.999 | [13] 0.997 | [14] 0.997 | [15] 0.983 | [16] 0.937 | [17] 0.974 | [18] 0.992 | [19] 0.991 | [20] 0.992 | [21] 0.965 | [22] 0.978 | [23] 0.959 | [24] 1.02 | [25] 0.972 | [26] 0.979 | [27] 0.991 | [28] 1.04 | [29] 0.919 | [30] 0.992 | [31] 0.982 | [32] 0.96 | [33] 0.944 | [34] 0.993 | [35] 0.928 | [36] 1.06 | [37] 0.965 | [38] 0.963 | [39] 0.944 | [40] 0.986 | [41] 1.03 | [43] 0.959 | [44] 0.956 | [45] 0.924 | [46] 1 | [47] 0.949 | [48] 0.987 | [49] 0.988 | [50] 0.956 | [51] 0.98 | [52] 0.996 | [53] 0.978 | [54] 0.991 | [55] 0.937 | [56] 0.992 | [57] 0.922 | [58] 0.964 | [59] 1.03 | [60] 0.928 | [61] 0.986 | [62] 0.986 | [63] 0.979 | [64] 0.941 | [65] 0.984 | [66] 0.942 | [67] 0.982 | [68] 0.975 | [69] 0.977 | [70] 0.967 | [71] 0.992
active: [42] 0.826

Cc1csc2ncnc(N3CCN(C(=S)Nc4ccc(C(F)(F)F)cc4)CC3)c12
active: [42] 0.816
inactive: [1] 0.995 | [2] 0.987 | [3] 0.985 | [4] 1 | [5] 0.998 | [6] 1 | [7] 0.996 | [8] 0.985 | [9] 0.993 | [10] 0.996 | [11] 0.945 | [12] 1 | [13] 0.965 | [14] 0.994 | [15] 0.999 | [16] 0.926 | [17] 0.964 | [18] 0.99 | [19] 0.983 | [20] 0.996 | [21] 0.958 | [22] 0.993 | [23] 0.978 | [24] 0.999 | [25] 0.922 | [26] 0.919 | [27] 0.982 | [28] 1.02 | [29] 0.908 | [30] 1.01 | [31] 0.938 | [32] 0.92 | [33] 0.942 | [34] 0.995 | [35] 0.908 | [36] 1.02 | [37] 0.979 | [38] 0.968 | [39] 0.959 | [40] 0.996 | [41] 1.01 | [43] 0.95 | [44] 0.955 | [45] 0.94 | [46] 0.999 | [47] 0.954 | [48] 0.986 | [49] 0.989 | [50] 0.949 | [51] 0.997 | [52] 0.987 | [53] 0.991 | [54] 0.986 | [55] 0.958 | [56] 0.989 | [57] 0.933 | [58] 0.94 | [59] 1.01 | [60] 0.909 | [61] 0.998 | [62] 0.982 | [63] 0.932 | [64] 0.963 | [65] 0.977 | [66] 0.91 | [67] 0.984 | [68] 0.979 | [69] 0.978 | [70] 0.988 | [71] 1

Cc1csc2ncnc(N3CCN(C(=O)Nc4ccc(SC(F)(F)F)cc4)CC3)c12
inactive: [1] 1.01 | [2] 0.991 | [3] 0.999 | [4] 1 | [5] 0.979 | [6] 0.982 | [7] 0.994 | [8] 1 | [9] 0.995 | [10] 1 | [11] 0.908 | [12] 0.988 | [13] 0.993 | [14] 1 | [15] 0.937 | [16] 0.902 | [17] 0.912 | [18] 1.01 | [19] 1 | [20] 1.01 | [21] 0.918 | [22] 0.994 | [23] 0.925 | [24] 0.963 | [25] 0.867 | [27] 0.866 | [28] 0.947 | [29] 0.927 | [30] 0.987 | [31] 0.868 | [32] 0.972 | [33] 0.88 | [34] 0.994 | [35] 0.65 | [36] 0.915 | [37] 0.931 | [38] 0.915 | [39] 0.903 | [40] 1 | [41] 0.977 | [43] 0.909 | [44] 0.905 | [45] 0.886 | [46] 0.999 | [47] 0.903 | [48] 1 | [49] 0.997 | [50] 0.898 | [51] 1 | [52] 0.895 | [53] 0.987 | [54] 1 | [55] 0.866 | [56] 0.996 | [57] 0.869 | [58] 0.864 | [59] 0.967 | [60] 0.825 | [61] 1 | [62] 0.915 | [63] 0.914 | [64] 0.9 | [65] 1 | [67] 0.998 | [68] 0.988 | [69] 0.987 | [70] 0.993 | [71] 0.983
active: [26] 0.818 | [42] 0.806 | [66] 0.845

COc1ccccc1C1CCN(c2ncnc3scc(-c4ccccc4)c23)CC1
inactive: [72] 1 | [73] 1.01 | [74] 1 | [8] 1.04 | [75] 0.994 | [76] 1.05 | [77] 1 | [78] 1.01 | locus YGR229C, strain SMI1, active compounds read low 1.01 | [26] 1.03 | [79] 0.976 | [80] 1.01 | [81] 1.01 | [82] 1 | [83] 1.02 | [84] 0.984 | [85] 1.03 | [86] 1.01 | [87] 0.992 | [88] 0.996 | [89] 1.02 | [90] 1.02 | [91] 1.01 | [92] 0.994 | [93] 0.992 | [94] 1 | [95] 0.987 | [96] 1.04 | [97] 1.02

Cc1onc(-c2c(Cl)cccc2Cl)c1C(=O)N1CCN(c2ncnc3scc(-c4ccccc4)c23)CC1
inactive: [72] 0.97 | [73] 1 | [74] 0.994 | [8] 0.979 | [75] 1 | [76] 0.94 | [77] 1.02 | [78] 1 | [26] 0.942 | [79] 1.01 | [80] 0.977 | [81] 0.997 | [82] 1.01 | [83] 0.937 | [84] 1.01 | [85] 1.01 | [86] 0.962 | [87] 1.01 | [88] 1.01 | [89] 0.967 | [90] 1.01 | [91] 0.999 | [92] 1.02 | [93] 1.01 | [94] 1.01 | [95] 1.02 | [96] 1.01 | [97] 0.923
